Reference: PubChem BioAssay
Calls of active or inactive are those of the source.

Columns and labels:
[1] = tested on: Plasmodium falciparum Sir2 (PF13_0152, Sir2A); test: pfSir2 binders on small-molecule microarrays, primary screen, biochemical, small-molecule microarray, 635 nm fluorescence (AID 1098); details: small-molecule microarray binding, fluorescence 635 nm; higher = more signal;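 note: score merges spot fluorescence intensity with its signal-to-noise ratio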
[2] = small-molecule microarray binders of probe aDKK1, primary screen, biochemical, biotinylated probe, 635/667 nm fluorescence (AID 1099); details: higher = more signal;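 note: score merges 667nm spot fluorescence with signal to noise across triplicate slides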
[3] = small-molecule microarray binders of probe aCHRDL2, primary screen, biochemical, biotinylated probe, 635/667 nm fluorescence (AID 1100); details: higher = more signal
[4] = splicing luciferase reporter signal modulators, primary screen, spliceosome inhibition project, cell-based, HEK293, splice +/- reporter (AID 1101); details: luminescence, 24 h, higher = more signal, called active from +8 up or from −8 down;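 note: HEK293 cells carrying a splicing-competent luciferase reporter gene; test concentration not given here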
[5] = target: Fibroblast growth factor 10 (Homo sapiens) (UniProt O15520); test: FGF10 binders on small-molecule microarrays, primary screen, biochemical, small-molecule microarray, 635 nm fluorescence (AID 1102); details: FGF10 binding, fluorescence 635 nm, higher = more signal
Sequence of Fibroblast growth factor 10 (Homo sapiens) (O15520 whole entry, looked up): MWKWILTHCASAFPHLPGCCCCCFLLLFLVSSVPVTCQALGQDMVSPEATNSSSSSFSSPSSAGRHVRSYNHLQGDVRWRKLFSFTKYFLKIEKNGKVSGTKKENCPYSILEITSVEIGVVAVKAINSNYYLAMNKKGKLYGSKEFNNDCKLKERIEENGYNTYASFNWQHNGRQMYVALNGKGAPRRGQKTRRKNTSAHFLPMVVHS

[6] = tested on: glycogen synthase kinase-3 (GSK3A per assay name; protocol says GSK3B); test: GSK3 binders on small-molecule microarrays, primary screen, biochemical, small-molecule microarray, 635 nm fluorescence, GSK3A (AID 1103); details: small-molecule microarray binding, fluorescence 635 nm; higher = more signal; note: the record names both GSK3A and GSK3B
[7] = target: Epidermal growth factor receptor (Homo sapiens) (UniProt P00533); test: EGFR binders on small-molecule microarrays, primary screen, biochemical, small-molecule microarray, 635 nm fluorescence (AID 1104); details: EGFR binding, higher = more signal;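 note: score merges 667 nm emission intensity with spot signal to noise over triplicate slides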
Sequence of Epidermal growth factor receptor (Homo sapiens) (P00533 whole entry, looked up): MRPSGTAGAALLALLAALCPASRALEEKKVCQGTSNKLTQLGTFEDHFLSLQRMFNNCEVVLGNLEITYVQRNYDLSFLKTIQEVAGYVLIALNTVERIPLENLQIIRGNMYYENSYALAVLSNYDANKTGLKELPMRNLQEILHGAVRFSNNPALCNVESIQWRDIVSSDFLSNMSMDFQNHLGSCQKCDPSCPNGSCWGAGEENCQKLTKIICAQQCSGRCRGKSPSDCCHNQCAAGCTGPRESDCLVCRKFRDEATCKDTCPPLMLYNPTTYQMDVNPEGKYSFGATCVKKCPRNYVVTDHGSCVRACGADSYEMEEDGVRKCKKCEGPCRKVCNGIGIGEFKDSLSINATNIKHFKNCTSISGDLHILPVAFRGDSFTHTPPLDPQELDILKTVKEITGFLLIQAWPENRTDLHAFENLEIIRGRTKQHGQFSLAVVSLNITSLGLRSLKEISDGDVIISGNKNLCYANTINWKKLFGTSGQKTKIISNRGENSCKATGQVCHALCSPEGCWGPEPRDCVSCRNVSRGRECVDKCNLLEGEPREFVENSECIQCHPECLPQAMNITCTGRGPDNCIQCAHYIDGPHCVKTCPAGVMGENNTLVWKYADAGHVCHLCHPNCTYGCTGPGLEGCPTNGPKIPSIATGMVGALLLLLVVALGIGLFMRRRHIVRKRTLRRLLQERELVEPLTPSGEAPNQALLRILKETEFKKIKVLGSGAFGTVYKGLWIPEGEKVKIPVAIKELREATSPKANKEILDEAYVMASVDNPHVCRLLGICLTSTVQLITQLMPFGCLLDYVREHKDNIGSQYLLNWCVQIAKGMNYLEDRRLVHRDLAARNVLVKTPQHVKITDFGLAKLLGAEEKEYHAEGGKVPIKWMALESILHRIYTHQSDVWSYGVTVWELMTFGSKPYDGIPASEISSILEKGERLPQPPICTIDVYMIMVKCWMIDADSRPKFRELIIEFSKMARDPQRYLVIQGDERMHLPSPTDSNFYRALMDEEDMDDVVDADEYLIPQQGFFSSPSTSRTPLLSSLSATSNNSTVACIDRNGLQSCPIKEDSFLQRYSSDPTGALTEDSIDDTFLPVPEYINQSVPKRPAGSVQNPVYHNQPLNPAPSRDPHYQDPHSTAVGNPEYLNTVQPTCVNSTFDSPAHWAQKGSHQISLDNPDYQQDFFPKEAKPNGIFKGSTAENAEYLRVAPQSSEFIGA

[8] = target: Follistatin-related protein 3 (Homo sapiens) (UniProt O95633); test: FSTL3 binders on small-molecule microarrays, primary screen, biochemical, small-molecule microarray, 635 nm fluorescence (AID 1105); details: FSTL3 binding, higher = more signal;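 note: score merges emission near 667 nm and signal to noise per printed spot across three slides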
Sequence of Follistatin-related protein 3 (Homo sapiens) (O95633 whole entry, looked up): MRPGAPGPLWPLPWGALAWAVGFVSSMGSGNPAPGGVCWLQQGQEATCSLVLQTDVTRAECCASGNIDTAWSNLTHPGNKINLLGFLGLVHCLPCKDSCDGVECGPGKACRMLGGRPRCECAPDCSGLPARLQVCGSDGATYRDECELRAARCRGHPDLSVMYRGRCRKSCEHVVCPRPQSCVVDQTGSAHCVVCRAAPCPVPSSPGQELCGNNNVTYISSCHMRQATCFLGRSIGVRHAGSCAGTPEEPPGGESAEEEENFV

[9] = target: Dickkopf-related protein 1 (Homo sapiens) (UniProt O94907); test: DKK1 binders on small-molecule microarrays, primary screen, biochemical, small-molecule microarray, 635 nm fluorescence scan (AID 1106); details: DKK1 binding, higher = more signal;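 note: score merges emission near 667 nm with signal to noise over three replicate slides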
Sequence of Dickkopf-related protein 1 (Homo sapiens) (O94907 whole entry, looked up): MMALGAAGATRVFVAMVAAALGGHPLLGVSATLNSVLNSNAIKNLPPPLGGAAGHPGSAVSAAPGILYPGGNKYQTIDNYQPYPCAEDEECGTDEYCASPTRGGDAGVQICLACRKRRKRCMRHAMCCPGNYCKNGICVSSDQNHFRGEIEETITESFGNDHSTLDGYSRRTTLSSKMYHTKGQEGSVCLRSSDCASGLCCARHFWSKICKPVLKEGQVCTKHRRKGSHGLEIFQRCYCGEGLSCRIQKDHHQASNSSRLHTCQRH

[10] = tested on: Inhibin beta A chain (activin A); test: INHBA (activin A) binders on microarrays, primary screen, biochemical, small-molecule microarray, 635 nm fluorescence scan (AID 1107); details: small-molecule microarray binding, higher = more signal;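 note: mouse activin A protein probed at 4.33 µg/mL on printed slides; score merges bound-protein fluorescence near 667 nm with spot signal-to-noise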
[11] = tested on: Human papillomavirus type 1a protein E7 (residues 44-93); test: HPV1a E7 fragment binders on microarrays, primary screen, biochemical, small-molecule microarray, residues 44-93, 635 nm fluorescence (AID 1108); details: small-molecule microarray binding, fluorescence 635 nm; higher = more signal;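 note: E7 fragment applied at 1 µg/mL in TBST for 1 h at 4 C; score combines spot fluorescence with its signal to noise ratio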
[12] = modulators of HCV replicon luciferase signal, primary screen, HCV replication inhibitor project, Huh7 cells, luciferase reporter (AID 1109); details: 48 h, higher = more signal;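 note: huh7 hepatoma cells harbouring a luciferase neomycin HCV replicon reporter; luciferase luminescence as measure of HCV replicon replication; test concentration not given here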
[13] = target: Left-right determination factor 2 (Homo sapiens) (UniProt O00292); test: LEFTY2 binders on small-molecule microarrays, primary screen, biochemical, small-molecule microarray, 635 nm fluorescence scan (AID 1110); details: LEFTY2 binding, higher = more signal
Sequence of Left-right determination factor 2 (Homo sapiens) (O00292 whole entry, looked up): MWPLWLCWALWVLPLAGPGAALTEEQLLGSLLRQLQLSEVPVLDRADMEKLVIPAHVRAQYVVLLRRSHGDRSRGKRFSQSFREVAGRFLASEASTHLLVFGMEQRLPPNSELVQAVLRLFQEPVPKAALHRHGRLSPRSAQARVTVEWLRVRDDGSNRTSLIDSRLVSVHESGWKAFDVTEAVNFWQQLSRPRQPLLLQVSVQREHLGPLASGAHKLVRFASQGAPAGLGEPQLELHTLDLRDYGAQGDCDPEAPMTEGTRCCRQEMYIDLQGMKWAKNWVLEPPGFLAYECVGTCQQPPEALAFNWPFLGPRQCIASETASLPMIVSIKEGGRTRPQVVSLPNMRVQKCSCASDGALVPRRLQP

[14] = target: Calmodulin-1 (Homo sapiens) (UniProt P0DP23); test: CALM1 binders on microarrays, EGTA buffer, profiling panel, biochemical, small-molecule microarray, Cy5-labelled CALM1 (AID 1111); details: Cy5-CALM1 binding fluorescence, higher = more signal;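 note: labelled calmodulin applied in Tris saline Tween buffer holding calcium plus EGTA and DTT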
[15] = target: Calmodulin-1 (Homo sapiens) (UniProt P0DP23); test: calcium-bound CALM1 binders on microarrays, profiling panel, artefact control for SMM control-protein annotation, biochemical, small-molecule microarray, Cy5-labelled CALM1, plus calcium (AID 1112); details: Cy5-CALM1 binding fluorescence, higher = more signal;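 note: score merges spot fluorescence with signal to noise from triplicate slides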
[16] = small-molecule microarray binders of probe aWnt5a, primary screen, biochemical, biotinylated probe, 635/667 nm fluorescence (AID 1113); details: higher = more signal;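 note: score merges 667 nm fluorescence intensity with signal-to-noise per printed feature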
[17] = small-molecule microarray binders of probe aShh, primary screen, biochemical, biotinylated probe, 635/667 nm fluorescence (AID 1114); details: higher = more signal;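 note: probe is biotin-labelled aShh protein from a stem cell growth factor screen; measures binding of labelled protein to compounds printed on the slide; score merges feature fluorescence at 667 nm with signal-to-noise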
[18] = small-molecule microarray binders of probe aNog, primary screen, biochemical, biotinylated probe, 635/667 nm fluorescence (AID 1115); details: higher = more signal;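 note: probe is biotinylated aNog protein used at 0.15 µg/mL for 1 h at 4 C; z-score combines 667 nm fluorescence of each spot with its signal to noise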
[19] = target: Torsin-1A-interacting protein 1 (Homo sapiens) (UniProt Q5JTV8); test: LAP1 binders from COS7 cell lysate, primary screen, small-molecule microarray, 635/667 nm fluorescence (AID 1116); details: COS7-hLAP1 lysate binding, 635 nm fluorescence, higher = more signal
Sequence of Torsin-1A-interacting protein 1 (Homo sapiens) (Q5JTV8 whole entry, looked up): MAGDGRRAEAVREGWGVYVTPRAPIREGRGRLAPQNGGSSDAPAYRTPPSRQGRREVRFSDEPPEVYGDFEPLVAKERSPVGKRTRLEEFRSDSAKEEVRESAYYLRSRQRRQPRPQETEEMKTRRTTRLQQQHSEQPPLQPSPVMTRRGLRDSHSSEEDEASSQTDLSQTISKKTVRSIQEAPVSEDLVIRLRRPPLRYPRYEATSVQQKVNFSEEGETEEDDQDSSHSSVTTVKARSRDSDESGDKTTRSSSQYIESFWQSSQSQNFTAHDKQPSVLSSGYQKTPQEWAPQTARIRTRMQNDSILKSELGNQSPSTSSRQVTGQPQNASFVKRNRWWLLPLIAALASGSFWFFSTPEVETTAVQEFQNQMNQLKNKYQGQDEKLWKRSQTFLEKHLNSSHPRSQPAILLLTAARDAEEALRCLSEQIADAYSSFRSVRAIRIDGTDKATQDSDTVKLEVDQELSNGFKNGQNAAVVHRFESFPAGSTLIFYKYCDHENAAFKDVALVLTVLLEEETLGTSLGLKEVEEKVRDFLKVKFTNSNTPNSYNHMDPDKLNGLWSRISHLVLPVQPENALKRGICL

[20] = target: Alpha-bungarotoxin (Bungarus multicinctus) (UniProt P60615); test: alpha-bungarotoxin binders on microarray, profiling panel, artefact control for SMM control protein annotation, biochemical, small-molecule microarray, Alexa647 label, 635/667 nm fluorescence (AID 1117); details: alpha-BTX-A647 binding fluorescence, higher = more signal
Sequence of Alpha-bungarotoxin (Bungarus multicinctus) (P60615 whole entry, looked up): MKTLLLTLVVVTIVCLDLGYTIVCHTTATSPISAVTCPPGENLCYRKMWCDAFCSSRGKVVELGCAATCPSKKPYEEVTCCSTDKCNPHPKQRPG

Row | Compound | composite z-score [1] | composite z-score [2] | composite z-score [3] | z-score [4] | composite z-score [5] | composite z-score [6] | composite z-score [7] | composite z-score [8] | composite z-score [9] | composite z-score [10] | composite z-score [11] | z-score [12] | composite z-score [13] | composite z-score [14] | composite z-score [15] | composite z-score [16] | composite z-score [17] | composite z-score [18] | composite z-score [19] | composite z-score [20]
1 | CC(C)[C@@H](C(=O)O)n1cc(-c2ccccc2)nn1 | 0.377 | 0.824 | 0.69 | 0.317 (inactive) | 0.737 | 1.27 | 0.262 | 0.256 | 0.0435 | 0.48 | 0.972 | 0.281 | 0.396 | 0.913 | 0.957 | 0.0145 | 0.227 | -0.0238 | 0.941 | 1.03
2 | N[C@@H](Cc1ccccc1)Cn1cc(C2(O)CCCCC2)nn1 | -0.431 | -0.149 | 0.174 | 0.242 (inactive) | -0.493 | -0.507 | 0.0669 | -0.133 | -0.0564 | -0.239 | 0.488 | 0.118 | 0.0904 | 0.816 | -0.431 | -0.0236 | 0.23 | -0.0827 | 0.228 | 0.967
3 | [N-]=[N+]=NCc1ccccc1C[C@@]1(C(=O)O)N=C(c2ccc(OCCCO)cc2)O[C@@H]1c1ccccc1CN=[N+]=[N-] | 0.705 | 0.317 | 0.779 | -0.806 (inactive) | 1.15 | 0.577 | -0.227 | 0.814 | 0.31 | 0.69 | 1.39 | -1.84 | 0.219 | 0.973 | -0.0107 | 0.0676 | 0.0121 | -0.56 | 0.74 | 1.27
4 | COCCOC(=O)N1C(=O)[C@@]2(c3cc(C#CCC(C(=O)OC)C(=O)OC)ccc31)[C@H](c1ccc(OCCO)cc1)N1[C@H](c3ccccc3)[C@H](c3ccccc3)OC(=O)[C@H]1[C@@H]2C(=O)N1CCCCCCC1 | 1.27 | 2.5 | 1.21 | -0.915 (inactive) | 0.778 | 1.34 | 1.32 | 1.66 | 1.04 | 1.93 | 1.21 | -0.735 | 1.13 | 2.57 | 1.53 | 0.816 | 2.6 | 3.08 | 3.22 | 2.32
5 | COC(=O)Cn1c(C(=O)N(C)C)cc2c1C[C@H]1CN(C(=O)c3ccccc3)[C@@](Cc3ccc(OC)cc3)(C(=O)OC)[C@@H]21 | 1.39 | 0.311 | 0.635 | -4.19 (inactive) | 1.13 | -0.196 | 0.0287 | 0.36 | -0.165 | 0.421 | 1.3 | -1.69 | -0.212 | 0.966 | -0.39 | 0.409 | 0.297 | 2.26 | 1.8 | 0.299
6 | CCCCC(O)C1C=CC2C(=O)NC(=O)C2N1Nc1ccc(Cl)cc1Cl (stereo not given) | 0.976 | 0.635 | 1.03 | -0.167 (inactive) | 0.228 | -0.104 | -0.429 | -0.125 | -0.8 | 0.979 | 0.694 | -1.12 | -1.11 | 0.436 | 0.476 | 0.0915 | 0.0483 | 1.31 | -0.0411 | 1.1
7 | CCCCC(=C=CC[C@@H](O)c1ccc(OCCO)cc1)C[C@@H](O)c1ccccn1 | 0.381 | -0.0087 | -0.162 | 0.0171 (inactive) | 0.279 | 0.382 | -0.123 | 0.588 | 0.414 | 0.981 | -0.0715 | -1.49 | 0.288 | 0.421 | 0.0751 | -0.0685 | 0.0611 | 0.157 | 0.642 | 0.0829
8 | C=CCNC(=O)[C@@H]1[C@H]2C(=O)O[C@H](c3ccccc3)[C@H](c3ccccc3)N2[C@H](c2ccc(O)cc2)[C@@]12C(=O)Nc1ccc(C#CC3(O)CCCCCC3)cc12 | 1.1 | -0.0065 | -0.0122 | 0.405 (inactive) | 0.746 | -0.206 | 0.348 | 0.196 | 0.446 | -0.195 | 0.754 | -0.608 | 0.0712 | -0.542 | -0.0571 | -0.127 | 0.488 | -0.499 | 0.824 | -0.243
9 | C=C(COC)C(=O)CC[C@@H](OC(C)=O)c1ccc(OCCO)cc1 | 1.09 | 0.237 | 0.523 | 2 (inactive) | 0.977 | 0.186 | -0.484 | 0.278 | -0.0393 | 1.42 | -0.133 | -1.23 | -0.374 | -0.473 | -0.621 | -0.154 | 0.0373 | 0.197 | 0.119 | 1.39
10 | COc1ccc(C(O)C2C=CC3C(=O)N(C)C(=O)C3N2Nc2ccc([N+](=O)[O-])cc2[N+](=O)[O-])cc1OCc1ccccc1 (stereo not given) | 0.994 | 1.23 | 1.24 | 1.16 (inactive) | 0.895 | 0.858 | 0.0333 | 0.84 | -0.508 | 0.718 | 1.39 | 0.714 | -0.0506 | 0.211 | -0.0482 | 0.112 | 0.28 | 1.38 | 0.527 | 1.5
